# Measurements taken from PubChem BioAssay (EPA / NIEHS).
# Values joined by “and” are separate entries in the source; they are usually repeats but may differ in a detail not shown here. Equal entries are not always repeated. Inconclusive results are not listed. A structure can be active in one record and inactive in another. Active and inactive are the calls of the source. How the source made its calls, unless noted: active means hit-call score of the fitted dose curve at least 0.9, where 1 is the maximum; inactive means score below 0.9.
# How the values were obtained:
# [1] = read-out: Interleukin-8 (IL8), CXCL8 (gene 3576); experiment: BSK_3C_IL8: BioMAP Diversity Plus: 3C Assay for Interleukin-8 (IL8) Biomarker Activity (AID 2283020); settings: primary human endothelial cells (HUVEC); actives raise or lower the signal
# In short: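 HUVEC, 3C stimulation; 24 h compound exposure; IL-8 read by ELISA; gain or loss of signal fitted relative to DMSO control.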
# [2] = read-out: Monokine induced gamma interferon (MIG), CXCL9 (gene 4283); experiment: BSK_3C_MIG: BioMAP Diversity Plus: 3C Assay for Monokine induced gamma interferon (MIG) Biomarker Activity (AID 2283021); settings: primary human endothelial cells (HUVEC); actives raise or lower the signal;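 on AC50: MIG protein level measured by immunoassay in the treated endothelial cultures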
# In short: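 HUVEC, 3C system; 24 h chemical exposure; MIG by ELISA; bidirectional fit vs DMSO baseline.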
# [3] = target: human Vitamin D Receptor (VDR), VDR (gene 7421) (UniProt P11473); experiment: ATG_VDR_TRANS: Attagene TRANS-FACTORIAL HepG2 Assay for human Vitamin D Receptor (VDR) (AID 2283022; active means hit-call score of the fitted dose curve at least 0.9, where 1 is the maximum)
# In short: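 RT-PCR/capillary electrophoresis read-out of reporter mRNA induction in transiently transfected HepG2; 24 h dosing; chimeric NR-Gal4 (TRANS format); gain-of-signal fit against DMSO baseline.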
# [4] = BSK_3C_SRB: Viability Assessment in the BioMAP Diversity Plus: 3C Assay (AID 2283023); settings: primary human endothelial cells (HUVEC);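 further: fitted both ways against DMSO so a hit may be signal rise or drop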
# In short: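 HUVEC, 24 h post-dose; 10% TCA fix, 0.1% SRB stain, A560 nm. Bidirectional curve fit vs DMSO negative control.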
# [5] = read-out: Matrix Metallopeptidase 1 (MMP1), MMP1 (gene 4312); experiment: BSK_BE3C_MMP1: BioMAP Diversity Plus: BE3C Assay for Matrix Metallopeptidase 1 (MMP1) Biomarker Activity (AID 2283024); settings: primary human bronchial epithelial cells; actives raise or lower the signal
# In short: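 ELISA read-out of MMP1 in human lung bronchial epithelial primary cultures, 24 h post-dose; bidirectional curve fit vs DMSO baseline, gain or loss of signal scored.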
# [6] = BSK_3C_Vis: BioMAP Diversity Plus: 3C Assay for Morphology Visualization (AID 2283025); settings: primary human endothelial cells (HUVEC);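 further: fitted both ways so gain or loss versus DMSO counts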;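 on AC50: light microscopy image of cell morphology used as background control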
# In short: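 HUVEC, 3C system; light microscopy of morphology at 24 h post-dose. Bidirectional fit vs DMSO baseline. Secondary readout, background-control function.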
# [7] = BSK_4H_SRB: Viability Assessment in the BioMAP Diversity Plus: 4H Assay (AID 2283027); settings: primary human endothelial cells (HUVEC);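 further: cells exposed to compound for 24 h before staining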;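 on AC50: curves fitted both ways versus DMSO so AC50 may be loss or gain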
# In short: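 Cytotoxicity read-out in primary human endothelial cells: after 24 h compound exposure, cells were TCA-fixed (10%), stained with 0.1% SRB and absorbance taken at 560 nm. Values fitted in both directions relative to DMSO.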
# [8] = read-out: Thrombomodulin, THBD (gene 7056); experiment: BSK_3C_Thrombomodulin: BioMAP Diversity Plus: 3C Assay for Thrombomodulin Biomarker Activity (AID 2283029); settings: primary human endothelial cells (HUVEC); actives raise or lower the signal
# In short: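 HUVEC, 3C conditions; compound 24 h; thrombomodulin by ELISA; bidirectional curve fit vs DMSO baseline; parallel SRB total-protein staining for cytotoxicity.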
# [9] = read-out: Urokinase-type plasminogen activator receptor (uPAR), PLAUR (gene 5329); experiment: BSK_4H_uPAR: BioMAP Diversity Plus: 4H Assay for Urokinase-type plasminogen activator receptor (uPAR) Biomarker Activity (AID 2283030); settings: primary human endothelial cells (HUVEC); actives raise or lower the signal
# In short: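 HUVEC, 24 h post-dose; uPAR by ELISA; bidirectional fit vs DMSO baseline.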
# [10] = read-out: Vascular endothelial growth factor receptor 2 (Homo sapiens) (UniProt P35968); experiment: BSK_4H_VEGFRII: BioMAP Diversity Plus: 4H Assay for Vascular endothelial growth factor receptor 2 (VEGFR2) Biomarker Activity (AID 2283031); settings: primary human endothelial cells (HUVEC); actives raise or lower the signal;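 on AC50: cell-surface VEGFR2 protein level quantified by ELISA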
# In short: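 HUVEC (human primary), 4H system; 24 h post-dose; VEGFRII by ELISA; bidirectional curve fit vs DMSO baseline; gain or loss of signal scored.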
# [11] = read-out: Human Leukocyte Antigen - DR isotype (HLADR), HLA-DRA (gene 3122); experiment: BSK_BE3C_HLADR: BioMAP Diversity Plus: BE3C Assay for Human Leukocyte Antigen - DR isotype (HLADR) Biomarker Activity (AID 2283032); settings: primary human bronchial epithelial cells; actives raise or lower the signal
# In short: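 Primary human bronchial epithelial cells (BE3C); 24 h chemical exposure; HLA-DR by ELISA; bidirectional curve fit vs DMSO baseline.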
# [12] = read-out: Vascular cell adhesion molecule 1 (VCAM1), VCAM1 (gene 7412); experiment: BSK_4H_VCAM1: BioMAP Diversity Plus: 4H Assay for Vascular cell adhesion molecule 1 (VCAM1) Biomarker Activity (AID 2283033); settings: primary human endothelial cells (HUVEC); actives raise or lower the signal;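 on outcome: cell-surface VCAM-1 protein measured by ELISA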
# In short: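 HUVEC, 24 h post-dose; VCAM-1 by ELISA. Bidirectional curve fit vs DMSO baseline. Parallel SRB total-protein stain (0.1% SRB after 10% TCA fixation, 560 nm) for cytotoxicity.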
# [13] = read-out: Interferon-gamma inducible Protein 10 (IP10), CXCL10 (gene 3627); experiment: BSK_BE3C_IP10: BioMAP Diversity Plus: BE3C Assay for Interferon-gamma inducible Protein 10 (IP10) Biomarker Activity (AID 2283034); settings: primary human bronchial epithelial cells; actives raise or lower the signal
# In short: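 ELISA readout of IP-10 in BE3C system: primary human bronchial epithelial cells, 24 h post-dosing; bidirectional curve fit vs DMSO baseline.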
# [14] = read-out: Monokine induced gamma interferon (MIG), CXCL9 (gene 4283); experiment: BSK_BE3C_MIG: BioMAP Diversity Plus: BE3C Assay for Monokine induced gamma interferon (MIG) Biomarker Activity (AID 2283035); settings: primary human bronchial epithelial cells; actives raise or lower the signal;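 on outcome: MIG protein measured by ELISA in BE3C cultures after 24 h of dosing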
# In short: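 ELISA quantified MIG after 24 h exposure of primary bronchial epithelial cultures, analysed in both directions relative to DMSO. Cytotoxicity tracked in parallel cultures by sulforhodamine B staining.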
# [15] = read-out: Transforming growth factor beta 1 (TGFb1), TGFB1 (gene 7040); experiment: BSK_BE3C_TGFb1: BioMAP Diversity Plus: BE3C Assay for Transforming growth factor beta 1 (TGFb1) Biomarker Activity (AID 2283036;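 on outcome: TGF-b1 protein level measured by ELISA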); settings: primary human bronchial epithelial cells; actives raise or lower the signal
# In short: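 Read-out: ELISA for TGF-b1 in primary human bronchial epithelial cultures, 24 h post-dose. Bidirectional curve fitting vs DMSO control; gain or loss of signal both scored.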
# [16] = read-out: Plasminogen activator inhibitor-1 (PAI1), SERPINE1 (gene 5054); experiment: BSK_BE3C_PAI1: BioMAP Diversity Plus: BE3C Assay for Plasminogen activator inhibitor-1 (PAI1) Biomarker Activity (AID 2283037); settings: primary human bronchial epithelial cells; actives raise or lower the signal
# In short: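 ELISA read-out of PAI-1 from human bronchial epithelial primary cells, 24 h post-dosing; bidirectional curve fit vs DMSO baseline, gain or loss of signal scored.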
# [17] = read-out: urokinase plasminogen activator (uPA), PLAU (gene 5328); experiment: BSK_BE3C_uPA: BioMAP Diversity Plus: BE3C Assay for urokinase plasminogen activator (uPA) Biomarker Activity (AID 2283038); settings: primary human bronchial epithelial cells; actives raise or lower the signal;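 on outcome: uPA protein level quantified by ELISA in cell cultures; uPA read one day after compound addition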
# In short: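 ELISA read-out of uPA in human lung primary bronchial epithelial cultures, 24 h post-dosing. Gain or loss of signal fitted bidirectionally relative to DMSO baseline; cytotoxicity checked in parallel cultures via SRB total protein stain.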
# [18] = read-out: Urokinase-type plasminogen activator receptor (uPAR), PLAUR (gene 5329); experiment: BSK_BE3C_uPAR: BioMAP Diversity Plus: BE3C Assay for Urokinase-type plasminogen activator receptor (uPAR) Biomarker Activity (AID 2283039); settings: primary human bronchial epithelial cells; actives raise or lower the signal;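 on outcome: uPAR protein level measured by ELISA on the cells; cells exposed to compound for one day before measurement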
# In short: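 ELISA readout of uPAR on human lung primary bronchial epithelial cells, 24 h post-dosing. Bidirectional curve fit relative to DMSO vehicle baseline; gain or loss of signal both scored.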
# [19] = read-out: Pselectin, SELP (gene 6403); experiment: BSK_4H_Pselectin: BioMAP Diversity Plus: 4H Assay for Pselectin Biomarker Activity (AID 2283026); settings: primary human endothelial cells (HUVEC); actives raise or lower the signal
# In short: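 HUVEC, 24 h chemical exposure; P-selectin read by ELISA. Bidirectional curve fit vs DMSO baseline; gain or loss of signal scored.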
# [20] = BSK_BE3C_SRB: Viability Assessment in the BioMAP Diversity Plus: BE3C Assay (AID 2283028); settings: primary human bronchial epithelial cells
# In short: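 Primary human bronchial epithelium; chemical dosing, 24 h; 10% TCA fix, 0.1% SRB stain, A560; bidirectional fit vs DMSO baseline.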
# Chain of human Vitamin D Receptor (VDR), VDR (gene 7421) (P11473 whole entry, looked up, the tested form may be a part): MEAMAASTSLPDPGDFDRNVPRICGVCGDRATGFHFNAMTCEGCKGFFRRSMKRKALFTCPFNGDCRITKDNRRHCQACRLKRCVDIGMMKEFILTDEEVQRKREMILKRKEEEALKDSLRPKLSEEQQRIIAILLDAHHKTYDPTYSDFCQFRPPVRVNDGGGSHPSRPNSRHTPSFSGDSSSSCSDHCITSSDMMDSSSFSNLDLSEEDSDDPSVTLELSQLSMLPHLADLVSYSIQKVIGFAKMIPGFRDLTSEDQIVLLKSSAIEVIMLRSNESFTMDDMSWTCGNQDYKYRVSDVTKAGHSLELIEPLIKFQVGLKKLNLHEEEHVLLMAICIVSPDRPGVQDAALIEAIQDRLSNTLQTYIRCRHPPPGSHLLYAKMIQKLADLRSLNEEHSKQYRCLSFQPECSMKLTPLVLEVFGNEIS
smiles,measurement,setting,value
C[C@]12CC[C@H]3C(=CCc4cc(O)ccc43)[C@@H]1CCC2=O,outcome,[1],inactive
same,outcome,[2],inactive
same,outcome,[3],inactive
same,outcome,[4],inactive
same,outcome,[5],inactive
same,outcome,[6],inactive
same,outcome,[7],inactive
same,outcome,[8],inactive
same,outcome,[9],inactive
same,outcome,[10],inactive
same,outcome,[11],inactive
same,outcome,[12],inactive
same,AC50,[13],6.48 µM (active)
same,outcome,[14],inactive
same,outcome,[15],inactive
same,outcome,[16],inactive
same,outcome,[17],inactive
same,outcome,[18],inactive
Cc1cc(O)c(C(C)(C)C)cc1C(C)(C)C,AC50,[1],2.73 µM (active)
same,AC50,[2],11.5 µM (active)
same,outcome,[3],inactive
same,AC50,[4],3.99 µM (active)
same,AC50,[5],9.45 µM (active)
same,AC50,[6],12.5 µM (active)
same,AC50,[7],4.77 µM (active)
same,AC50,[8],4.96 µM (active)
same,AC50,[9],3.28 µM (active)
same,outcome,[10],inactive
same,AC50,[11],5.31 µM (active)
same,AC50,[12],4.86 µM (active)
same,AC50,[13],6.09 µM (active)
same,AC50,[14],11 µM (active)
same,AC50,[15],5.2 µM (active)
same,AC50,[16],5.28 µM (active)
same,AC50,[17],5.51 µM (active)
same,AC50,[18],5.33 µM (active)
FC(F)(F)C(F)(F)C(F)(F)CC1CO1 (centres undefined),outcome,[1],inactive
same,outcome,[2],inactive
same,outcome,[3],inactive
same,outcome,[4],inactive
same,AC50,[5],26.3 µM (active)
same,outcome,[5],inactive
same,outcome,[7],inactive
same,outcome,[8],inactive
same,outcome,[9],inactive
same,outcome,[10],inactive
same,outcome,[11],inactive
same,outcome,[12],inactive
same,outcome,[13],inactive
same,outcome,[14],inactive
same,outcome,[16],inactive
same,outcome,[17],inactive
same,outcome,[18],inactive
CNS(=O)(=O)C(F)(F)C(F)(F)C(F)(F)C(F)(F)C(F)(F)C(F)(F)C(F)(F)C(F)(F)F,outcome,[1],inactive
same,outcome,[2],inactive
same,outcome,[3],inactive
same,outcome,[4],inactive
same,outcome,[5],inactive
same,outcome,[19],inactive
same,AC50,[7],29.8 µM (active)
same,outcome,[7],inactive
same,outcome,[20],inactive
same,outcome,[8],inactive
same,outcome,[9],inactive
same,outcome,[10],inactive
same,outcome,[11],inactive
same,outcome,[12],inactive
same,AC50,[13],13.3 µM (active)
same,outcome,[13],inactive
same,outcome,[14],inactive
same,AC50,[16],2.67 µM (active) and 1.97 µM (active)
same,outcome,[17],inactive
same,outcome,[18],inactive
CCN(CC)c1ccc(N=Nc2ccccc2)cc1,AC50,[1],20 µM (active)
same,outcome,[2],inactive
same,outcome,[3],inactive
same,AC50,[4],12.1 µM (active)
same,outcome,[5],inactive
same,AC50,[6],8.8 µM (active)
same,AC50,[7],20 µM (active)
same,outcome,[20],inactive
same,outcome,[8],inactive
same,outcome,[9],inactive
same,AC50,[10],20 µM (active)
same,outcome,[11],inactive
same,AC50,[12],16.9 µM (active)
same,AC50,[13],10.2 µM (active)
same,outcome,[14],inactive
same,AC50,[15],20 µM (active)
same,AC50,[16],29.3 µM (active)
same,outcome,[17],inactive
same,outcome,[18],inactive
NC(O)(C(F)(F)F)C(F)(F)F,outcome,[1],inactive
same,outcome,[2],inactive
same,outcome,[3],inactive
same,outcome,[4],inactive
same,outcome,[5],inactive
same,outcome,[19],inactive
same,outcome,[7],inactive
same,outcome,[8],inactive
same,outcome,[9],inactive
same,outcome,[10],inactive
same,outcome,[11],inactive
same,outcome,[12],inactive
same,outcome,[13],inactive
same,outcome,[14],inactive
same,outcome,[16],inactive
same,outcome,[17],inactive
same,outcome,[18],inactive
